Assay results reported in the supplement of paper PMC12645437, “Orthogonal IMiD-Degron Pairs Induce Selective Protein Degradation in Cells” (ACS Chemical Biology, 2025).
Over roughly 8,300 sequences, “log2 fold change of degron read counts, EGFP-low vs EGFP+ sorted cells (limma voom), compound-induced degradation” has its median near -1.1; the highest 2% begin near 3.2. The full list was thinned out, with the highest values kept by preference.

Molecular target: T1, CRBN, Q96SW2
T1 chain: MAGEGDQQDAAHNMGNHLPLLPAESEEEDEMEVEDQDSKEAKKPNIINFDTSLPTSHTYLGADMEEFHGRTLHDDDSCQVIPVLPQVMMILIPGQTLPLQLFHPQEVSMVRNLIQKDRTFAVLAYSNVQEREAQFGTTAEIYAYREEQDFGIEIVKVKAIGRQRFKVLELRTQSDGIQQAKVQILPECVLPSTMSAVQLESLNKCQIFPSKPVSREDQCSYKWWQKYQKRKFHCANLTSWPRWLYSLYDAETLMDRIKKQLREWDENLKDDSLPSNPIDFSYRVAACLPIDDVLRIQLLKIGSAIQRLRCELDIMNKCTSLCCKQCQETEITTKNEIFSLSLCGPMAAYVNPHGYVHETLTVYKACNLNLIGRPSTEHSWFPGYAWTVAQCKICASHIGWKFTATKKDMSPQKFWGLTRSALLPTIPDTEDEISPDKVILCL
Assay: log2 fold change of degron read counts, EGFP-low vs EGFP+ sorted cells (limma voom), compound-induced degradation; higher = more compound-induced degradation of the degron-EGFP fusion; degrons are variants of IKZF1/3 zinc finger 2; compound dose not given here
Settings: Jurkat, 18 h

[1] = compound: compound 19 (5-tert-butyl-thalidomide)
[2] = compound: compound 22 (5-morpholino-thalidomide)
[3] = compound: compound 33 (diphenyl IMiD analogue)
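Further: pooled lentiviral library of zinc finger degron-EGFP fusions in mCherry-positive Jurkat cells, FACS-sorted after compound exposure, with degron abundance counted by next-generation sequencing.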

FSCNICGAGFTQKGNLLRHIKL [46F_47S_49N_50I_52G_53A_54G_55F_67L_, Q9UKT9]
log2 fold change of degron read counts [1]: 1.15
log2 fold change of degron read counts [2]: 0.769
log2 fold change of degron read counts [3]: 0.918
log2 fold change of degron read counts (compound: thalidomide): 0.088

FWCEICGATFTQKGNLLRHIKL [46F_47W_49E_50I_52G_53A_54T_55F_67L_, Q9UKT9]
log2 fold change of degron read counts [1]: 3.05
log2 fold change of degron read counts [2]: 3.73
log2 fold change of degron read counts [3]: 1.97
log2 fold change of degron read counts (compound: thalidomide): 0.793

FVCEICGATFTQKGNLLRHIKL [46F_47V_49E_50I_52G_53A_54T_55F_67L_, Q9UKT9]
log2 fold change of degron read counts [1]: 0.63
log2 fold change of degron read counts [2]: 1.64
log2 fold change of degron read counts [3]: 1.82
log2 fold change of degron read counts (compound: thalidomide): 2.54

FGCEICGATFTQKGNLLRHIKL [46F_47G_49E_50I_52G_53A_54T_55F_67L_, Q9UKT9]
log2 fold change of degron read counts [1]: 3.22
log2 fold change of degron read counts [2]: 2.59
log2 fold change of degron read counts [3]: 1.76
log2 fold change of degron read counts (compound: thalidomide): 1.11

FFCEICGHIFTQKGNLLRHIKL [46F_47F_49E_50I_52G_53H_54I_55F_67L_, Q9UKT9]
log2 fold change of degron read counts [1]: -0.448
log2 fold change of degron read counts [2]: -0.503
log2 fold change of degron read counts [3]: -0.957
log2 fold change of degron read counts (compound: thalidomide): -1.04

LLCEICGFSCTQKGNLLRHIKL [46L_47L_49E_50I_52G_53F_54S_55C_67L_, Q9UKT9]
log2 fold change of degron read counts [1]: 1.68
log2 fold change of degron read counts [2]: -0.0296
log2 fold change of degron read counts [3]: 1.49
log2 fold change of degron read counts (compound: thalidomide): 2.43

LVCEICGFSCTQKGNLLRHIKL [46L_47V_49E_50I_52G_53F_54S_55C_67L_, Q9UKT9]
log2 fold change of degron read counts [1]: 2.39
log2 fold change of degron read counts [2]: 3.11
log2 fold change of degron read counts [3]: 2.52
log2 fold change of degron read counts (compound: thalidomide): 3.33

LWCEICGFSCTQKGNLLRHIKL [46L_47W_49E_50I_52G_53F_54S_55C_67L_, Q9UKT9]
log2 fold change of degron read counts [1]: 3.66
log2 fold change of degron read counts [2]: 3.79
log2 fold change of degron read counts [3]: 3.08
log2 fold change of degron read counts (compound: thalidomide): 1.89

LHCEICGFSCTQKGNLLRHIKL [46L_47H_49E_50I_52G_53F_54S_55C_67L_, Q9UKT9]
log2 fold change of degron read counts [1]: 3.19
log2 fold change of degron read counts [2]: 3.16
log2 fold change of degron read counts [3]: 2.27
log2 fold change of degron read counts (compound: thalidomide): 2.44

LECEICGFSCTQKGNLLRHIKL [46L_47E_49E_50I_52G_53F_54S_55C_67L_, Q9UKT9]
log2 fold change of degron read counts [1]: 0.457
log2 fold change of degron read counts [2]: -1.92
log2 fold change of degron read counts [3]: 1.25
log2 fold change of degron read counts (compound: thalidomide): 2.46

LSCEICGFSCTQKGNLLRHIKL [46L_47S_49E_50I_52G_53F_54S_55C_67L_, Q9UKT9]
log2 fold change of degron read counts [1]: 2.75
log2 fold change of degron read counts [2]: 2.53
log2 fold change of degron read counts [3]: 1.7
log2 fold change of degron read counts (compound: thalidomide): 1.8

LRCEICGFSCTQKGNLLRHIKL [46L_47R_49E_50I_52G_53F_54S_55C_67L_, Q9UKT9]
log2 fold change of degron read counts [1]: 2.23
log2 fold change of degron read counts [2]: 1.56
log2 fold change of degron read counts [3]: 2.62
log2 fold change of degron read counts (compound: thalidomide): 2.99

LDCEICGFSCTQKGNLLRHIKL [46L_47D_49E_50I_52G_53F_54S_55C_67L_, Q9UKT9]
log2 fold change of degron read counts [1]: 0.356
log2 fold change of degron read counts [2]: -1.04
log2 fold change of degron read counts [3]: -1.04
log2 fold change of degron read counts (compound: thalidomide): -0.00753

LACEICGFSCTQKGNLLRHIKL [46L_47A_49E_50I_52G_53F_54S_55C_67L_, Q9UKT9]
log2 fold change of degron read counts [1]: 3.41
log2 fold change of degron read counts [2]: 2.96
log2 fold change of degron read counts [3]: 0.73
log2 fold change of degron read counts (compound: thalidomide): 1.55

LGCEICGFSCTQKGNLLRHIKL [46L_47G_49E_50I_52G_53F_54S_55C_67L_, Q9UKT9]
log2 fold change of degron read counts [1]: 1.24
log2 fold change of degron read counts [2]: 0.532
log2 fold change of degron read counts [3]: -0.284
log2 fold change of degron read counts (compound: thalidomide): -0.251

LQCEICGFSCTQKGNLLRHIKL [46L_47Q_49E_50I_52G_53F_54S_55C_67L_, Q9UKT9]
log2 fold change of degron read counts [1]: 2.41
log2 fold change of degron read counts [2]: 1.96
log2 fold change of degron read counts [3]: 1.77
log2 fold change of degron read counts (compound: thalidomide): 3.58

LNCEICGFSCTQKGNLLRHIKL [46L_47N_49E_50I_52G_53F_54S_55C_67L_, Q9UKT9]
log2 fold change of degron read counts [1]: 1.58
log2 fold change of degron read counts [2]: -0.0234
log2 fold change of degron read counts [3]: -0.0305
log2 fold change of degron read counts (compound: thalidomide): 0.742

FLCDICGACFTQKGNLLRHIKL [46F_47L_49D_50I_52G_53A_54C_55F_67L_, Q9UKT9]
log2 fold change of degron read counts [1]: -0.48
log2 fold change of degron read counts [2]: -1.68
log2 fold change of degron read counts [3]: 0.21
log2 fold change of degron read counts (compound: thalidomide): -0.568

FTCNQCGRMFTQKGNLLRHIKL [46F_47T_49N_50Q_52G_53R_54M_55F_67L_, Q9UKT9]
log2 fold change of degron read counts [1]: -2.42
log2 fold change of degron read counts [2]: -2.23
log2 fold change of degron read counts [3]: -3.36
log2 fold change of degron read counts (compound: thalidomide): -2.15

FKCPVCGANFTQKGNLLRHIKL [46F_47K_49P_50V_52G_53A_54N_55F_67L_, Q9UKT9]
log2 fold change of degron read counts [1]: -1.23
log2 fold change of degron read counts [2]: -1.7
log2 fold change of degron read counts [3]: -1.75
log2 fold change of degron read counts (compound: thalidomide): -0.842

FFCNVCGASFTQKGNLLRHIKL [46F_47F_49N_50V_52G_53A_54S_55F_67L_, Q9UKT9]
log2 fold change of degron read counts [1]: 0.714
log2 fold change of degron read counts [2]: 1.8
log2 fold change of degron read counts [3]: 0.537
log2 fold change of degron read counts (compound: thalidomide): -0.573

FWCNVCGATFTQKGNLLRHIKL [46F_47W_49N_50V_52G_53A_54T_55F_67L_, Q9UKT9]
log2 fold change of degron read counts [1]: -0.873
log2 fold change of degron read counts [2]: 1.95
log2 fold change of degron read counts [3]: 0.03
log2 fold change of degron read counts (compound: thalidomide): -1.73

FVCEICGHWFTQKGNLLRHIKL [46F_47V_49E_50I_52G_53H_54W_55F_67L_, Q9UKT9]
log2 fold change of degron read counts [1]: -4.05
log2 fold change of degron read counts [2]: -5.4
log2 fold change of degron read counts [3]: -3.27
log2 fold change of degron read counts (compound: thalidomide): -3.37

FCCNVCGAIFTQKGNLLRHIKL [46F_47C_49N_50V_52G_53A_54I_55F_67L_, Q9UKT9]
log2 fold change of degron read counts [1]: -0.872
log2 fold change of degron read counts [2]: -0.605
log2 fold change of degron read counts [3]: 1.29
log2 fold change of degron read counts (compound: thalidomide): -0.21

FRCDVCGAKFTQKGNLLRHIKL [46F_47R_49D_50V_52G_53A_54K_55F_67L_, Q9UKT9]
log2 fold change of degron read counts [1]: -1.66
log2 fold change of degron read counts [2]: -1.94
log2 fold change of degron read counts [3]: -0.967
log2 fold change of degron read counts (compound: thalidomide): -0.732

FFCEICGHQFTQKGNLLRHIKL [46F_47F_49E_50I_52G_53H_54Q_55F_67L_, Q9UKT9]
log2 fold change of degron read counts [1]: -2.47
log2 fold change of degron read counts [2]: -1.41
log2 fold change of degron read counts [3]: -2.03
log2 fold change of degron read counts (compound: thalidomide): -3.11

FCCPVCGAYFTQKGNLLRHIKL [46F_47C_49P_50V_52G_53A_54Y_55F_67L_, Q9UKT9]
log2 fold change of degron read counts [1]: 0.773
log2 fold change of degron read counts [2]: 0.428
log2 fold change of degron read counts [3]: 1.38
log2 fold change of degron read counts (compound: thalidomide): 0.899

LTCEICGFSCTQKGNLLRHIKL [46L_47T_49E_50I_52G_53F_54S_55C_67L_, Q9UKT9]
log2 fold change of degron read counts [1]: 2.45
log2 fold change of degron read counts [2]: 3.22
log2 fold change of degron read counts [3]: 2.39
log2 fold change of degron read counts (compound: thalidomide): 3.2

LICEICGFSCTQKGNLLRHIKL [46L_47I_49E_50I_52G_53F_54S_55C_67L_, Q9UKT9]
log2 fold change of degron read counts [1]: 1.33
log2 fold change of degron read counts [2]: 3.02
log2 fold change of degron read counts [3]: 2.39
log2 fold change of degron read counts (compound: thalidomide): 3.24

LYCEICGFSCTQKGNLLRHIKL [46L_47Y_49E_50I_52G_53F_54S_55C_67L_, Q9UKT9]
log2 fold change of degron read counts [1]: 3.63
log2 fold change of degron read counts [2]: 3.7
log2 fold change of degron read counts [3]: 3.1
log2 fold change of degron read counts (compound: thalidomide): 2.45

LCCEICGFSCTQKGNLLRHIKL [46L_47C_49E_50I_52G_53F_54S_55C_67L_, Q9UKT9]
log2 fold change of degron read counts [1]: 2.55
log2 fold change of degron read counts [2]: 2.37
log2 fold change of degron read counts [3]: 1.93
log2 fold change of degron read counts (compound: thalidomide): 2.56

LMCEICGFSCTQKGNLLRHIKL [46L_47M_49E_50I_52G_53F_54S_55C_67L_, Q9UKT9]
log2 fold change of degron read counts [1]: 1.25
log2 fold change of degron read counts [2]: 2.14
log2 fold change of degron read counts [3]: 2.59
log2 fold change of degron read counts (compound: thalidomide): 2.36

LKCEICGFSCTQKGNLLRHIKL [46L_47K_49E_50I_52G_53F_54S_55C_67L_, Q9UKT9]
log2 fold change of degron read counts [1]: 1.07
log2 fold change of degron read counts [2]: -1.26
log2 fold change of degron read counts [3]: -1.41
log2 fold change of degron read counts (compound: thalidomide): 0.762

LFCEICGFSCTQKGNLLRHIKL [46L_47F_49E_50I_52G_53F_54S_55C_67L_, Q9UKT9]
log2 fold change of degron read counts [1]: 3.66
log2 fold change of degron read counts [2]: 3.51
log2 fold change of degron read counts [3]: 2.53
log2 fold change of degron read counts (compound: thalidomide): 2.79
